Compound activity deposited in PubChem BioAssay by Broad Institute.
Sampled rows, rich in hits. Any-hit rate of the full collection: about 3.3%.
SIRT5 block: inhibitors of human sirtuin-5 desuccinylase. inhibition, % at 15 µM. Purified SirT5, succinyl-peptide AMC, trypsin-coupled fluorescence. 1.1% of 330,000 active. Q9NXA8; in the data active means inhibition above about 15%
Target sequence (Q9NXA8 whole entry, looked up): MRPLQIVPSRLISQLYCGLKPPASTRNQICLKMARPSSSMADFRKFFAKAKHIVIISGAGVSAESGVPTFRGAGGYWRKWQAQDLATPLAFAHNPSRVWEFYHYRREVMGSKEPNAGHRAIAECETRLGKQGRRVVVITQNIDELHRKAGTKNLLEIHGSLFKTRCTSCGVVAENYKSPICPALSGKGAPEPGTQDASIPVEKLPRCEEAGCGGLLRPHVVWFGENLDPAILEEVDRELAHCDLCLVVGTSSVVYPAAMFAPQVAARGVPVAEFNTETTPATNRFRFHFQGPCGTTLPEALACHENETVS
ERAP1 HTS inh: inhibitors of human ERAP1 aminopeptidase; inhibition, % at 10.7 µM; AID 652197; Q9NZ08; recombinant ERAP1, Leu-AMC fluorescence, 60 min; 0.15% of 340,000 active;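 active means mean replicate inhibition of at least 30%, or all replicates individually reaching that 30% level; inactive means mean below 30% and not every replicate reaching it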;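 further: 0% = neutral control wells and 100% = L-leucinethiol positive control wells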
Casp6 inh: inhibitors of human caspase-6; P55212; purified caspase-6, Z-VEID-R110 cleavage fluorescence; inhibition, % at 12.5 µM; 0.53% of 350,000 active;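 active means mean inhibition across replicates at least about 35%, with every replicate also reaching that limit, limit read from the data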;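 further: 0% = median of neutral control wells and 100% = no fluorescence left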
GSIS activator: GLuc luminescence reporter in INS-1E cells, primary screen for activators of glucose-dependent secretion of insulin. INS-1E GLuc reporter insulin secretion, 2-3 h. activation, % at 16.6 µM. 0.61% of 370,000 active;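 active means lowest replicate activation of at least 40%, so every replicate reaches that level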;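 further: 0% = median of neutral control wells and 100% = median of IBMX positive control wells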
FGF22 binding: FGF22 (human) thermal shift binding. recombinant FGF22 thermal shift, SYPRO orange fluorescence; percent of sucrose octasulfate shift, DMSO zero. activity (Tm shift, normalised), % at 9.99 µM. 1.5% of 340,000 active. AID 651658;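 active means mean Tm shift, scaled 0 neutral to 100 positive control, at about 1.3% or above, every replicate too, limit read from the data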
Target sequence (Q9HCT0 whole entry, looked up): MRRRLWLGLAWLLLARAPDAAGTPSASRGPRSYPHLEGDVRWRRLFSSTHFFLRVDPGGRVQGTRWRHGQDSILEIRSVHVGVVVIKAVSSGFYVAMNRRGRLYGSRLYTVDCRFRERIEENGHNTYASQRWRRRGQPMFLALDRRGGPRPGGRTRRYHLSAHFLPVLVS
* = called active by the depositor.

What do the screens show for `Cc1ccc(S(=O)(=O)N2CCOCC2)cc1-c1n[nH]c(=S)n1-c1ccccc1`?
SIRT5 block: 0; ERAP1 HTS inh: 46*; Casp6 inh: 3; GSIS activator: 10; FGF22 binding: 0

How did C[C@@H]1CN([C@H](C)CO)C(=O)c2cc(C3=CCCCC3)cnc2O[C@@H]1CN(C)Cc1ccc(C(=O)O)cc1 do in these assays?
SIRT5 block: -3; ERAP1 HTS inh: -1; Casp6 inh: 1; GSIS activator: 6; FGF22 binding: 0

What do the screens show for `CC=Cc1ccc2n(c1=O)C[C@H]1[C@H](CO)[C@@H](C(=O)N(C)C)N(CC3CCCCC3)[C@@H]21` (mixture of isomers)?
SIRT5 block: -5; ERAP1 HTS inh: -3; Casp6 inh: -1; GSIS activator: 4; FGF22 binding: 0

Results for CNC[C@@H]1OCCCC[C@@H](C)Oc2ccc(NS(=O)(=O)c3ccc(F)cc3)cc2C(=O)N([C@@H](C)CO)C[C@@H]1C ?
GSIS activator: -4

How did O=C(Nc1ccc2c(c1)OCO2)Nc1ccc2c(c1)OCO2 do in these assays?
SIRT5 block: -2; ERAP1 HTS inh: -2; Casp6 inh: 2; GSIS activator: -5; FGF22 binding: 0

Results for O=C(O)CCCNC(=O)/C=C/c1ccco1 ?
SIRT5 block: 0; ERAP1 HTS inh: -2; Casp6 inh: 60*; GSIS activator: 10; FGF22 binding: 44*

What do the screens show for `CC(=O)N(C)C[C@H]1Oc2ncc(C#Cc3cccc(F)c3)cc2C(=O)N([C@@H](C)CO)C[C@@H]1C`?
SIRT5 block: 0; ERAP1 HTS inh: 2; Casp6 inh: 2; GSIS activator: 1; FGF22 binding: 0

What do the screens show for `CCCN(C)C[C@@H]1OCCCC[C@@H](C)Oc2ccc(NS(=O)(=O)c3cccs3)cc2C(=O)N([C@@H](C)CO)C[C@@H]1C`?
SIRT5 block: -5; ERAP1 HTS inh: 0; Casp6 inh: 0; GSIS activator: -9; FGF22 binding: 0

What do the screens show for `Cc1nc(CN(C)C(=O)c2cc(COc3ccc4ncccc4c3)on2)cs1`?
SIRT5 block: -4; ERAP1 HTS inh: -2; Casp6 inh: -3; GSIS activator: -26; FGF22 binding: 43*

How did NNC(=O)CN1C(c2ccccc2)=Nc2ccc(Br)cc2C1c1ccccc1 (configuration not stated) do in these assays?
SIRT5 block: -6; ERAP1 HTS inh: 0; Casp6 inh: -3; GSIS activator: 2; FGF22 binding: 43*

What do the screens show for `CC1CCCN(C(=O)COC(=O)C2CCN(S(=O)(=O)c3c(Cl)cccc3Cl)CC2)C1` (configuration not stated)?
SIRT5 block: 18*; ERAP1 HTS inh: 0; Casp6 inh: -3; GSIS activator: -24; FGF22 binding: 0

Results for COCCNc1nc(NCCCN(C)C)c2sccc2n1 ?
ERAP1 HTS inh: 2; Casp6 inh: -14; GSIS activator: 66*; FGF22 binding: 1

What do the screens show for `CN(Cc1ccccc1)C(=O)CN1C(=O)NC2(CCCc3sccc32)C1=O` (configuration not stated)?
ERAP1 HTS inh: 1; Casp6 inh: 1; FGF22 binding: 43*

What do the screens show for `C[C@@H]1CN([C@@H](C)CO)S(=O)(=O)c2ccc(/C=C/c3ccccc3)cc2O[C@H]1CN(C)Cc1ccc(C(=O)O)cc1`?
SIRT5 block: inconclusive; ERAP1 HTS inh: 0; Casp6 inh: 2; GSIS activator: -9; FGF22 binding: 1

What do the screens show for `C[C@@H]1CN([C@H](C)CO)C(=O)c2cccc(NC(=O)Nc3ccc(F)cc3)c2O[C@H]1CN(C)C(=O)Nc1ccc(F)cc1`?
SIRT5 block: 0; ERAP1 HTS inh: -4; GSIS activator: -2; FGF22 binding: 0

How did CCOC(=O)N1CCN(C(=O)C2CCN(S(=O)(=O)c3ccc(F)cc3)CC2)CC1 do in these assays?
SIRT5 block: -7; ERAP1 HTS inh: -11; Casp6 inh: -2; GSIS activator: 7; FGF22 binding: 43*

What do the screens show for `COc1cccc(CNC(=O)C2(C)CCCN2C(=O)C(C)C)c1` (configuration not stated)?
SIRT5 block: 0; ERAP1 HTS inh: 5; Casp6 inh: 0; GSIS activator: 6; FGF22 binding: 0

How did Cc1ccc(S(=O)(=O)Nc2ccc3c(c2)C(=O)N([C@H](C)CO)C[C@H](C)[C@H](CN(C)C(=O)Cc2ccccc2)OCCCC[C@H](C)O3)cc1 do in these assays?
SIRT5 block: 16*; ERAP1 HTS inh: 0; Casp6 inh: 1; GSIS activator: -31

How did C[C@H](O)C#Cc1ccc2c(c1)O[C@@H](CN(C)Cc1ccccc1)[C@@H](C)CN([C@H](C)CO)S2(=O)=O do in these assays?
SIRT5 block: 0; ERAP1 HTS inh: 3; Casp6 inh: 2; GSIS activator: 3; FGF22 binding: 0

What do the screens show for `OC[C@@H]1[C@@H](c2ccc(Br)cc2)[C@H]2CN(Cc3cncnc3)CCCCN12`?
SIRT5 block: -1; ERAP1 HTS inh: -1; Casp6 inh: 0; GSIS activator: 31; FGF22 binding: 0

Results for O=c1[nH][nH]c(-c2ccccc2)c1C=Nc1ccc(F)cc1F ?
SIRT5 block: 1; ERAP1 HTS inh: -2; Casp6 inh: 1; GSIS activator: 11; FGF22 binding: 44*

What do the screens show for `CCCNC(=O)C[C@H]1CC[C@H]2[C@@H](COc3ccc(NS(=O)(=O)CC)cc3C(=O)N2C)O1`?
SIRT5 block: 1; ERAP1 HTS inh: -3; Casp6 inh: -1; GSIS activator: -9; FGF22 binding: 0

How did O=C(O)CN1C(=O)c2ccc(Oc3cccc4c3C(=O)N(CC(=O)O)C4=O)cc2C1=O do in these assays?
GSIS activator: 12

What do the screens show for `O=C(c1cccc(Br)c1)N1CCN(c2cnn(-c3ccccc3)c(=O)c2Cl)CC1`?
SIRT5 block: 0; ERAP1 HTS inh: -2; GSIS activator: -7; FGF22 binding: 0

Results for COc1ccccc1C/C(N)=N/OC(=O)/C=C/c1ccccc1 ?
SIRT5 block: 1; ERAP1 HTS inh: -2; Casp6 inh: 4; GSIS activator: 5; FGF22 binding: 43*

How did O=C1NC(c2ccccc2)=CC(c2ccccc2)N1 (configuration not stated) do in these assays?
SIRT5 block: 1; ERAP1 HTS inh: -3; Casp6 inh: 2; GSIS activator: 5; FGF22 binding: 44*

Results for OCCN1CCN(CC(O)COc2ccc(C34CC5CC(CC(C5)C3)C4)cc2)CC1 (configuration not stated) ?
SIRT5 block: -3; ERAP1 HTS inh: 8; Casp6 inh: -36; GSIS activator: 90*; FGF22 binding: 0

What do the screens show for `O=C(Nc1ccc(Cl)cc1)N[C@H]1CC[C@@H](CCNC(=O)c2cc(Cl)cc(Cl)c2)O[C@H]1CO`?
SIRT5 block: 2; ERAP1 HTS inh: -5; Casp6 inh: 1; GSIS activator: -28

How did COC(=O)C1(Cc2cc(-c3ccc(OC)cc3OC)no2)CCN(C(=O)OC(C)(C)C)CC1 do in these assays?
SIRT5 block: 34*; ERAP1 HTS inh: -3; Casp6 inh: 5; GSIS activator: -2; FGF22 binding: 0
